This is an account of results in PubChem BioAssay AID2576 (National Center for Advancing Translational Sciences (NCATS), 2010).

Records with an inconclusive call do not appear. Entries that show only a call come without a potency. The source made the active and inactive calls. The call rests on the fitted dose curve; in most records, active means well fitted activation curve with a large enough effect; inconclusive means small, poorly fitted or top-dose-only effect, or effect the other way; inactive means flat fitted curve, though single readings scatter.

Chain of Pyruvate kinase PKM (Homo sapiens) (P14618 whole entry, looked up, canonical isoform): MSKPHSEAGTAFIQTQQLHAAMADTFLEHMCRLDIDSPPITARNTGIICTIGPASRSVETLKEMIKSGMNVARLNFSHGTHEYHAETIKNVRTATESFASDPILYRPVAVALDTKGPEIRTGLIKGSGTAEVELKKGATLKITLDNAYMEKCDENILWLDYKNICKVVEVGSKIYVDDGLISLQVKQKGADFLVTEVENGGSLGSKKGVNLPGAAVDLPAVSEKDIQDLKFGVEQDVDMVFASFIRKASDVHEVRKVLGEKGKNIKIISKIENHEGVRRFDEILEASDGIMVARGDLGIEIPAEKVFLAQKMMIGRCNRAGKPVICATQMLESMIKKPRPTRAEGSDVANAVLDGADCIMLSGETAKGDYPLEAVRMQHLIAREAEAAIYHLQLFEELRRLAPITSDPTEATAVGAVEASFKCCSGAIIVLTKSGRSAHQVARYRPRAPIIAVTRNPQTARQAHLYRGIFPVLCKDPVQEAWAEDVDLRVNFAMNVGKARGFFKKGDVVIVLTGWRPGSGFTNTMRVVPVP

This test addresses Pyruvate kinase PKM (Homo sapiens) (UniProt P14618). As to the kind of experiment: Secondary LDH Assay for Activators of Human Pyruvate Kinase M2 isoform: for Probe SAR. Particulars: purified hPK-M2, LDH-coupled NADH fluorescence kinetic; series mostly up to 58.4 µM. The text has this:
NIH Chemical Genomics Center [NCGC] Matthew G. Vander Heiden, M.D., Ph.D. [Harvard Medical School, 77 Avenue Louis Pasteur, Boston, MA 02115] NCGC Assay Overview: Human pyruvate kinase muscle 2 (hPK-M2)enzyme was supplied as a highly purified (>95% pure) preparation from Harvard Medical School and a secondary assay was used to evaluate compounds. This assay couples the formation of pyruvate from hPK-M2 using lactate dehydrogenase (LDH) and NADH. The depletion of NADH is followed in a fluorescent-based kinetic assay that follows the formation of pyruvate to lactate, as catalyzed LDH (described by Hannaert et al., 2002)1 Pyruvate kinase substrates, PEP and ADP, were present in the assay at 0.1 mM and 4 mM respectively. In this kinetic assay initial rates were determined by following the fluorescence of NADH depletion.
NCGC Assay Protocol Summary: Three uL of substrate mix (final concentration, 50 mM Tris-Cl pH 8.0, 200 mM KCl, 15 mM MgCl2, 0.1 mM PEP, 4.0 mM ADP, and 0.2 mM NADH) was dispensed into black-solid 1536 well plates. 23 nL of compounds were delivered by a pin tool and 1 uL of enzyme mix (final concentrations, 10 nM hPK-M2 and 1 uM of LDH) was added. Plates were immediately placed in ViewLux (Perkin Elmer) and NADH fluorescence was determined at 30 second exposure intervals for between 3 and 6 minutes. Data were normalized to the uninhibited and EC100 activation using known activators such as fructose-bis-phosphate.
For the molecule `CC(=O)N1c2ccc(S(=O)(=O)Nc3ccc(C)c(C)c3)cc2CC1C` (stereo not given), the Potency entry was “inactive”.

For `O=C1CCc2cc(S(=O)(=O)Nc3cccc(-c4ccccc4)c3)ccc2N1`, the Potency entry is “inactive”. The figure for `CSc1cc2c(s1)c1cnn(Cc3cccc(N)c3)c(=O)c1n2C` is 58 nM (active). In the case of `Cc1ccc(NS(=O)(=O)c2ccc3c(c2)N(C)C(=O)CO3)cc1C` it was 1460 nM (active); in that of `O=C1CCc2cc(S(=O)(=O)Nc3ccncc3)ccc2N1`, “inactive”. `Cc1ccc(NS(=O)(=O)c2cc3c(cc2Cl)NC(=O)CO3)cc1C`: the Potency was 819 nM (active). The entry for `Cc1ccc(C)c(OC2=NS(=O)(=O)c3ccccc32)c1` is “inactive”; for `Cc1cc2c(s1)c1cnn(Cc3cc(F)c(F)cc3F)c(=O)c1n2C` it is 398 nM (active); for `O=C1c2ccccc2C(=O)N1Cc1cccnc1` it is “inactive”.

As for `Cc1ccc2nc(-c3ccc(C)o3)c(NC3CCCC3)n2c1`, the Potency entry is “inactive”.

Turning to `O=C1c2ccccc2C(=O)N1c1cccc2cccnc12`, the Potency result is “inactive”. The entry for `Cc1ccc(NS(=O)(=O)c2cc3c(cc2N2CCCCC2)NC(=O)CC3)cc1C` is “inactive”; for `Cc1ccc(NS(=O)(=O)c2ccc3c(c2)oc(=O)n3C)cc1C` it is “inactive”; for `Cc1ccc(NS(=O)(=O)c2ccc(-c3ccccc3)cc2)cc1C` it is “inactive”.

Turning to `Cc1ccc(NS(=O)(=O)c2cc3c(cc2-c2ccccc2)NC(=O)CO3)cc1C`, the Potency result is “inactive”. In the case of `O=C1c2ccccc2C(=O)N1c1ccccn1` it was “inactive”; in that of `COc1ccc(N2C(=O)c3ccccc3C2=O)cc1`, “inactive”.

Turning to `Cc1ccc2nc(-c3cccs3)c(Nc3ccccc3)n2c1`, the Potency result was “inactive”. Turning to `O=C1c2ccccc2C(=O)N1c1cccc(Cl)c1`, the Potency result was “inactive”.

On to `Cc1cc(C)n2c(Nc3ccccc3)c(-c3ccc(C)o3)nc2n1`, for which the Potency entry is “inactive”.

`Cc1ccc2nc(-c3ccc(C)o3)c(Nc3ccc4c(c3)OCO4)n2c1`: the Potency was 29100 nM (active). In the case of `O=C1CCc2cc(S(=O)(=O)Nc3ccccc3-c3ccccc3)ccc2N1` it was “inactive”; in that of `O=C1c2ccccc2C(=O)N1c1nccs1`, “inactive”; in that of `Cc1cc(N2C(=O)c3ccccc3C2=O)n[nH]1`, “inactive”. The entry for `O=S1(=O)N=C(Oc2ccccc2)c2ccccc21` is “inactive”; for `O=C1NS(=O)(=O)c2ccccc21` it is “inactive”. For the molecule `COc1cccc(Cn2ncc3c4sc(SC)cc4n(C)c3c2=O)c1`, the Potency was 206 nM (active). The entry for `Cc1ccc(NS(=O)(=O)c2ccc3c(c2)CCC(C)(C)O3)cc1C` is “inactive”. For `Cc1ccc(NS(=O)(=O)c2ccc3c(c2)CCC(=O)N3)cc1C`, the Potency is 146 nM (active). As to `Cc1ccc(NS(=O)(=O)c2cccc(F)c2)cc1C`, the Potency result is “inactive”. The entry for `O=C1c2ccccc2C(=O)N1c1ccncc1` is “inactive”. The entry for `O=C1CCc2cc(S(=O)(=O)Nc3cccnc3)ccc2N1` is “inactive”; for `COc1cccc(N2C(=O)c3ccccc3C2=O)c1` it is “inactive”. The figure for `Cn1c2cc(S(C)=O)sc2c2cnn(Cc3cccc(O)c3)c(=O)c21` (stereo not given) is 1030 nM (active); for `Nc1cc(S(=O)(=O)N2CCN(S(=O)(=O)c3ccc4c(c3)OCCO4)CC2)ccn1` it is “inactive”. With `Fc1ccccc1-c1ccc(-c2nc3ccc(Cl)cn3c2Nc2ccc(Cl)cc2)o1`, the Potency result is “inactive”.

For the molecule `Cc1cccc(NS(=O)(=O)c2ccc3c(c2)CCC(=O)N3)c1`, the Potency was 1830 nM (active). Take `O=C1c2ccccc2C(=O)N1c1ccc(Cl)cc1`: the Potency entry was “inactive”.

For `CSc1cc2c(s1)c1cnn(Cc3cccc(O)c3)c(=O)c1n2C`, the Potency was 206 nM (active).

In the case of `Cc1ccc(NS(=O)(=O)c2ccc(F)cc2)cc1C`, the Potency entry is “inactive”.
